Measurements taken from the antibiotic and cytotoxicity screens of Wong et al. (2023).
About 3,300 (8.5%) of roughly 39,000 compounds were called active. The sample holds actives, similar compounds and a random draw of the others, so the mix is not that of the screen.

test system: HepG2; test: cytotoxicity call (relative viability < 0.9); conditions: 10 µM

SMILES | cytotoxicity call
Cc1noc(C)c1S(=O)(=O)Nc1ccc2c(c1)CC(=O)N([C@@H](C)CO)C[C@@H](C)[C@H](CN(C)C(=O)Nc1ccccc1)O2 | inactive
C[C@@H]1CN([C@@H](C)CO)C(=O)c2cc(NC(=O)Nc3cccc4ccccc34)ccc2O[C@@H](C)CCCCO[C@@H]1CN(C)Cc1ccncc1 | inactive
Cc1noc(C)c1NC(=O)N(C)C[C@@H]1Oc2ccc(NC(=O)CCCN(C)C)cc2C(=O)N([C@@H](C)CO)C[C@@H]1C | inactive
C[C@H]1CCCCO[C@H](CN(C)C(=O)NC2CCCCC2)[C@@H](C)CN([C@@H](C)CO)C(=O)c2cc(NC(=O)NC3CCCCC3)ccc2O1 | inactive
COc1ccc(S(=O)(=O)Nc2ccc3c(c2)C(=O)N([C@@H](C)CO)C[C@H](C)[C@@H](CN(C)S(=O)(=O)c2cn(C)cn2)O3)cc1 | inactive
C[C@@H]1CN([C@H](C)CO)C(=O)c2c(c3ccccc3n2C)-c2ccccc2CO[C@H]1CN(C)C(=O)CCC(F)(F)F | inactive
O=c1c(O)cc([C@H]2Oc3cc(O)cc(O)c3C[C@H]2O)c2cc([C@H]3Oc4cc(O)cc(O)c4C[C@H]3O)cc(O)c(O)c1-2 | inactive
CCNC(=O)C[C@@H]1CC[C@H](NC(=O)C2CCOCC2)[C@H](CO)O1 | inactive
C[C@H]1CN([C@@H](C)CO)S(=O)(=O)c2ccc(-c3cncnc3)cc2O[C@H]1CN(C)C(=O)NC1CCCC1 | inactive
C[C@@H]1CCCCO[C@@H](CN(C)S(=O)(=O)c2ccc(Cl)cc2)[C@@H](C)CN([C@H](C)CO)C(=O)c2cc(NC(=O)c3ccccc3)ccc2O1 | inactive
COc1ccc(NC(=O)Nc2ccc3c(c2)CC(=O)N([C@@H](C)CO)C[C@@H](C)[C@H](CN(C)Cc2ccc(Oc4ccccc4)cc2)O3)cc1 | active
C[C@@H]1CN([C@@H](C)CO)C(=O)c2cc(NC(=O)Cc3cn(C)c4ccccc34)ccc2O[C@@H]1CN(C)S(=O)(=O)c1cn(C)cn1 | inactive
C[C@@]1(O)N(CC(=O)O)C(=O)OC12CCCCC2 | inactive
COCC(=O)N1CC[C@]2(CC1)CN(Cc1ccc3c(c1)OCO3)[C@@H](CO)c1c2c2ccc(cc2n1C)OC | inactive
Cc1ccc(S(=O)(=O)Nc2ccc3c(c2)C(=O)N([C@H](C)CO)C[C@H](C)[C@@H](CN(C)S(=O)(=O)c2ccc(F)cc2)OCCCC[C@@H](C)O3)cc1 | inactive
C[C@@H]1CN([C@@H](C)CO)S(=O)(=O)c2ccc(C#Cc3ccc(F)cc3)cc2O[C@H]1CN(C)S(C)(=O)=O | inactive
C[C@@H]1CCCCO[C@H](CN(C)Cc2ccc(Cl)c(Cl)c2)[C@H](C)CN([C@@H](C)CO)C(=O)c2cc(NC(=O)Nc3ccc(F)cc3)ccc2O1 | inactive
C[C@@H]1CN([C@@H](C)CO)C(=O)c2cc(NC(=O)c3ccccc3)ccc2O[C@@H](C)CCCCO[C@H]1CN(C)C(=O)Nc1ccc2c(c1)OCO2 | inactive
O=C(O)CCn1ccnc1 | inactive
COc1ccc(CN(C)C[C@@H]2OCCCC[C@@H](C)Oc3ccc(NS(=O)(=O)c4cccs4)cc3C(=O)N([C@H](C)CO)C[C@H]2C)cc1 | inactive
C[C@@H]1CCCCO[C@@H](CN(C)Cc2ccncc2)[C@@H](C)CN([C@@H](C)CO)C(=O)c2cc(NC(=O)C3CCCCC3)ccc2O1 | inactive
CN1CCN(C(=O)C[C@H]2CC[C@@H]3[C@H](COC[C@H](O)CN3Cc3ccc4c(c3)OCO4)O2)CC1 | inactive
C[C@@H]1CCCCO[C@H](CN(C)C(=O)C2CCCCC2)[C@@H](C)CN([C@@H](C)CO)C(=O)c2cc(NC(=O)CCC(F)(F)F)ccc2O1 | inactive
C[C@@H]1CN([C@@H](C)CO)C(=O)c2cc(N(C)C)ccc2O[C@H]1CN(C)S(=O)(=O)c1ccc(Cl)cc1 | inactive
COc1ccc2c3c([nH]c2c1)[C@@H](CO)N(C[C@]13CN(C1)S(=O)(=O)c1cn(cn1)C)C(=O)Nc1ccc(cc1)F | inactive

SMILES | cytotoxicity call
C[C@@H]1CN([C@@H](C)CO)C(=O)c2cc(NC(=O)Cn3cnnn3)ccc2O[C@@H]1CN(C)S(C)(=O)=O | inactive
C[C@@H]1CN([C@@H](C)CO)C(=O)Cc2cc(NC(=O)Nc3ccc(F)cc3)ccc2O[C@H]1CN(C)C(=O)Nc1ccc(C(F)(F)F)cc1 | inactive
CCCNC(=O)N1C[C@]2(CCN(CC2)S(=O)(=O)c2ccc(cc2)OC)c2c(n(c3cc(ccc23)OC)C)[C@@H]1CO | active
C[C@H]1CN([C@@H](C)CO)C(=O)Cc2cc(NC(=O)CCCN(C)C)ccc2O[C@@H]1CN(C)Cc1ccc(Oc2ccccc2)cc1 | active
O=C(O)C=Cc1ccc(Cn2ccnc2)cc1 | active
O=C(C[C@@H]1CC[C@@H]2[C@H](COC[C@H](O)CN2S(=O)(=O)c2cccc(Cl)c2)O1)NCc1ccc2c(c1)OCO2 | inactive
C[C@@H]1CN([C@H](C)CO)C(=O)c2cccc(NC(=O)c3ccncc3)c2O[C@H]1CN(C)C(=O)Nc1ccc2c(c1)OCO2 | inactive
Cc1noc(C)c1S(=O)(=O)Nc1ccc2c(c1)C(=O)N([C@@H](C)CO)C[C@H](C)[C@H](CN(C)Cc1ccc3c(c1)OCO3)O2 | inactive
CO[C@@H]1CN(C)C(=O)c2cc(NC(=O)Nc3cccc(F)c3)ccc2OC[C@@H](C)N(C(=O)Nc2c(C)noc2C)C[C@H]1C | inactive
C[C@H](CO)N1C[C@H](C)[C@H](CN(C)C(=O)Cc2ccccn2)Oc2cc(C#Cc3ccccc3)ccc2S1(=O)=O | inactive
C[C@H](CO)N1C[C@H](C)[C@H](CN(C)C(=O)Nc2ccc(N3CCCCC3)cc2)OCc2cnnn2CCCC1=O | inactive
C[C@@]12CC[C@@H]3c4ccc(O)cc4C[C@H](CCCCCCCCC[S@@](=O)CCCC(F)(F)C(F)(F)F)[C@@H]3[C@@H]1CC[C@@H]2O | inactive
C[C@H]1CN([C@@H](C)CO)C(=O)Cc2cc(NC(=O)Nc3cccc(C(F)(F)F)c3)ccc2O[C@H]1CN(C)S(=O)(=O)c1ccc(Cl)cc1 | active
O=C(OC[C@H]1O[C@@H](OC(=O)c2cc(O)c(O)c(O)c2)[C@H](O)[C@@H](OC(=O)c2cc(O)c(O)c(O)c2)[C@@H]1O)c1cc(O)c(O)c(O)c1 | active
C[C@@H]1CN([C@H](C)CO)C(=O)c2cc(NC(=O)CCN3CCOCC3)ccc2O[C@@H]1CN(C)S(=O)(=O)c1ccc(F)cc1 | inactive
CS(=O)(=O)Nc1ccc2c(c1)[C@@H]1C[C@H](CC(=O)NCC3CC3)O[C@@H](CO)[C@@H]1O2 | inactive
Cc1ccc(C(=O)Nc2ccc(Oc3cc4cnn(C)c4cc3-c3cn[nH]c3)c(F)c2)c(=O)n1-c1ccc(F)cc1 | active
COc1ccc(CN2C[C@@H](C)[C@H](OC)CN(C)C(=O)c3cc(NC(=O)c4nc5ccccc5s4)ccc3OC[C@@H]2C)cc1 | active
COCC(=O)N1C[C@]2(CCN(CC2)C(=O)CN2CCOCC2)c2c([nH]c3cc(ccc23)OC)[C@@H]1CO | inactive
COc1cccc(S(=O)(=O)N[C@H]2C=C[C@@H](CC(=O)NC3CCC3)O[C@H]2CO)c1 | inactive
COc1ccc(S(=O)(=O)N(C)C[C@H]2Oc3ccc(NC(=O)CCCN(C)C)cc3C(=O)N([C@@H](C)CO)C[C@@H]2C)cc1 | inactive
Brc1ccc(CSc2c[nH]c3ccccc23)cc1 | active
COc1ccc(NC(=O)Nc2ccc3c(c2)C(=O)N([C@@H](C)CO)C[C@@H](C)[C@H](CN(C)C(=O)Nc2cccc4ccccc24)O3)cc1 | inactive
Cc1noc(C)c1NC(=O)N(C)C[C@@H]1Oc2ccc(NC(=O)Cn3cnnn3)cc2C(=O)N([C@@H](C)CO)C[C@H]1C | inactive
Cc1ccc(S(=O)(=O)N(C)C[C@@H]2OCCCC[C@H](C)Oc3ccc(NC(=O)Nc4ccc(C(F)(F)F)cc4)cc3C(=O)N([C@H](C)CO)C[C@@H]2C)cc1 | inactive

SMILES | cytotoxicity call
CN(C)CCCN1c2ccccc2Sc2ccccc21.Cl | active
C[C@H]1CN([C@@H](C)CO)S(=O)(=O)c2ccc(C#Cc3ccccc3F)cc2O[C@H]1CN(C)C(=O)c1ccc2c(c1)OCO2 | inactive
Cc1cc(=O)nc(SCC(N)=O)[nH]1 | active
Cc1noc(C)c1NC(=O)Nc1ccc2c(c1)C(=O)N([C@H](C)CO)C[C@H](C)[C@H](CN(C)S(=O)(=O)c1cn(C)cn1)O2 | inactive
OCC1OC(OC2C(CO)OC(O)C(O)C2O)C(O)C(O)C1O (stereo not drawn) | inactive
C[C@H]1CN([C@@H](C)CO)S(=O)(=O)c2ccc(-c3cccnc3)cc2O[C@@H]1CN(C)C(=O)NC1CCCC1 | inactive
c1ncc(CC2CCNCC2)[nH]1 | inactive
Cc1noc(C)c1S(=O)(=O)N(C)C[C@@H]1Oc2ccc(NS(=O)(=O)c3ccc(Cl)cc3)cc2CC(=O)N([C@@H](C)CO)C[C@@H]1C | inactive
Cc1noc(C)c1NC(=O)N(C)C[C@H]1Oc2ccc(NC(=O)Nc3ccc(C(F)(F)F)cc3)cc2CC(=O)N([C@H](C)CO)C[C@@H]1C | inactive
C[C@H](CO)N1C[C@H](C)[C@H](CN(C)S(=O)(=O)c2cccc(F)c2)Oc2ncc(C#Cc3cccc(F)c3)cc2C1=O | inactive
COc1cccc(NC(=O)C[C@H]2CC[C@H]3[C@@H](COc4ccc(NC(=O)C5CCOCC5)cc4C(=O)N3C)O2)c1 | inactive
CCc1nc2ccccc2nc1CC | inactive
O=C(N[C@H]1CC=CC[C@H](CC(=O)N(CCO)Cc2ccccc2)C(=O)N[C@H](Cc2ccccc2)COC1=O)OCC1c2ccccc2-c2ccccc21 | inactive
O=C(O[C@@H]1Cc2c(O)cc(O)cc2O[C@@H]1c1cc(O)c(O)c2c(=O)c(O)cc([C@H]3Oc4cc(O)cc(O)c4C[C@H]3O)c-2c1)c1cc(O)c(O)c(O)c1 | active
C[C@H](CO)N1C[C@H](C)[C@@H](CN(C)Cc2ccc(C(=O)Nc3ccccc3N)cc2)Oc2ccc(NC(=O)Cc3cn(C)c4ccccc34)cc2CC1=O | inactive
CC(C)(N)c1cc(C(=O)N[C@@H]2CCc3ccc(Oc4ccnc5c4CCC(=O)N5)cc3C2)cc(C(F)(F)F)c1 | active
CC(C)NC(=O)Nc1ccc2c(c1)C(=O)N([C@H](C)CO)C[C@@H](C)[C@H](CN(C)Cc1ccc(C(F)(F)F)cc1)OCCCC[C@@H](C)O2 | active
C[C@H]1CN([C@@H](C)CO)C(=O)Cc2cc(NC(=O)Nc3cccc4ccccc34)ccc2O[C@@H]1CN(C)Cc1ccc2c(c1)OCO2 | inactive
C[C@H]1CN([C@@H](C)CO)C(=O)CCCn2nncc2CO[C@@H]1CN(C)C(=O)Nc1cccc2ccccc12 | inactive
O=C(CN1CCOCC1)NCC[C@H]1CC[C@@H](NC(=O)c2ccccc2F)[C@@H](CO)O1 | inactive
C[C@H]1CN([C@@H](C)CO)S(=O)(=O)c2ccc(-c3cncnc3)cc2O[C@H]1CN(C)C(=O)c1cccc(F)c1 | inactive
COc1cccc(C(=O)Nc2ccc3c(c2)C(=O)N(C)[C@@H]2CC[C@H](CC(=O)NCC4CC4)O[C@@H]2CO3)c1 | active
C[C@H](NC(=O)N(C)C[C@@H]1OCc2ccccc2-c2c(n(C)c3ccccc23)C(=O)N([C@@H](C)CO)C[C@H]1C)c1ccccc1 | inactive
